Hit rate of the full screen: of about 68,000 compounds, about 2,700 (4%) showed an effect of 50% or more. The list comes from a sample in which strong results are over-represented; it also holds similar structures and randomly drawn compounds.
system: Plasmodium berghei; assay: Screen against P. berghei liver stage (PbLuc), transformed with Luciferase, at 2uM; format: functional, HepG2; details: tested at 2 uM

First: Cc1c(F)cccc1S(=O)(=O)NC(C)(C)CN
Second: CC(=O)NCCc1ccc(S(=O)(=O)N(C)C(C)C(C)(C)C)s1 (stereo unspecified)
The INHIBITION of the first is higher: 36.53% for the first, 32.1% for the second.

Going from CNC(=O)[C@@H]1[C@@H](c2ccccc2)CN2CCN(Cc3ccco3)C[C@H]12 to CN(C)c1ccc(NC(=O)C2CN(Cc3ccccc3)CCO2)cn1 (stereo unspecified), the INHIBITION rises from -0.14% to 12.94%.

Going from CCN(Cc1ccco1)C(C)c1nc(C(C)(C)C)no1 (stereo unspecified) to CCN(CC)C(CNCc1ccc(C)o1)c1ccco1 (stereo unspecified), the INHIBITION falls from 33.78% to 15.89%.

Compared with CN(C)CCCNCCC(Cc1ccccc1)C1CCOC(C)(C)C1 (stereo unspecified), CC(CN1CCOCC1)N(Cc1ccccc1)Cc1ccncc1 (stereo unspecified) is higher in INHIBITION: -18.52% for the first, 8.73% for the second.

Compared with CC(C(=O)N1CCn2cncc2C1)N1C[C@@H](C)O[C@@H](C)C1 (stereo partly specified), CC(C(=O)N1CCn2cncc2C1)N1CCCC1 (stereo unspecified) is higher in INHIBITION: -28.11% for the first, 17.2% for the second.

First: O=C(C(c1ccc(F)cc1)N1CCCCC1)N1CCn2cncc2C1 (stereo unspecified)
Second: O=C(c1ccn(-c2cccc(F)c2)n1)N1CCN(CC2CC2)CC1
The INHIBITION of the first is higher: 50.59% for the first, -40.27% for the second.

Going from Cc1nn(C)c(C)c1CC(=O)N1CCCC(n2ccnc2C)C1 (stereo unspecified) to COc1c(C2CCCN2C(=O)CCNc2ncccn2)c(C)nn1C (stereo unspecified), the INHIBITION falls from 45.83% to 6.89%.

Compared with CCCn1nccc1NC(=O)CN1CCn2c(nnc2C2CC2)C1, NC(=O)N1CCCC(c2nc(-c3cccnn3)no2)C1 (stereo unspecified) is higher in INHIBITION: 9.36% for the first, 19.39% for the second.

First: CNC(=O)COC1COC2(CCN(Cc3cccnc3)CC2)C1 (stereo unspecified)
Second: O=C(C1CC1)N1CCC2(CCN(Cc3cccc(F)c3)CC2)CC1
The INHIBITION of the first is higher: 28.88% for the first, 27.05% for the second.

Going from CCSC1=Nc2c(cnn2-c2ccc(Cl)cc2)C2=NCCCN12 to CSC1=Nc2c(cnn2-c2ccc(Cl)cc2)C2=NCCCN12, the INHIBITION falls from 51.78% to -4.43%.

Going from CSC1=Nc2c(cnn2-c2cccc(Cl)c2)C2=NCCCN12 to Cc1cccc(C(=O)N2CCCCC2c2nc3cc(F)ccc3[nH]2)n1 (stereo unspecified), the INHIBITION rises from 18.15% to 65.04%.

Going from CN(C)C(=O)COC[C@@H]1CC[C@H]2[C@H](CCN2c2ccccn2)O1 to CN(C)C(=O)COC[C@H]1CC[C@@H]2[C@@H](CCN2Cc2ccccn2)O1, the INHIBITION rises from -3.69% to 53.98%.

Compared with c1ccc(COC[C@H]2CC[C@H]3[C@H](CCN3Cc3ccccn3)O2)nc1, NCC1CCC(C(NC(=O)c2ccccn2)c2ccccn2)CC1 (stereo unspecified) is higher in INHIBITION: 4.54% for the first, 8.1% for the second.

Going from OCCN1CC2(CCN(c3ccccc3)C2)C1 to CCC(O)CN1CCN(C(=O)c2ccn(-c3ccccc3)n2)CC1 (stereo unspecified), the INHIBITION rises from -55.62% to 14.97%.

Going from CCN(C)C1CCCc2nc(C)sc21 (stereo unspecified) to COCC(=O)N1CCCC1c1cc(Nc2nnc(C)s2)nc(C)n1 (stereo unspecified), the INHIBITION rises from 9.52% to 10.43%.

Compared with CN(Cc1nc(C2CC2)no1)C1CCS(=O)(=O)C1 (stereo unspecified), CC(C)Cc1noc(CN(C)C2CCS(=O)(=O)C2)n1 (stereo unspecified) is lower in INHIBITION: 31.27% for the first, -12.52% for the second.

First: COc1ccc(OCc2noc(CN(C)C3CCS(=O)(=O)C3)n2)cc1 (stereo unspecified)
Second: Cc1noc(C)c1CN1C(=O)[C@@H]2CC[C@H]1CN(Cc1cccc(O)c1)C2
The INHIBITION of the first is higher: 57.91% for the first, 30.42% for the second.

Compared with CCC1=NN2C(=N)C(=Cc3cccn3-c3ccc(Cl)cc3)C(=O)N=C2S1, CC(O)CN1CCN(C(=O)c2ccn(-c3cccc(Cl)c3)n2)CC1 (stereo unspecified) is lower in INHIBITION: -3.11% for the first, -42.32% for the second.

First: CCC(O)CN1CCN(C(=O)c2ccn(-c3cccc(F)c3)n2)CC1 (stereo unspecified)
Second: O=C(c1ccn(-c2cccc(F)c2)n1)N1CCN(CCO)CC1
The INHIBITION of the first is higher: 52.3% for the first, 19.12% for the second.

First: CC1CCCCN1CCNC(=O)c1ccn(-c2cccc(F)c2)n1 (stereo unspecified)
Second: O=C(NCCn1cccn1)c1ccn(-c2cccc(F)c2)n1
The INHIBITION of the first is lower: 2.18% for the first, 64.16% for the second.

First: O=C(NCCn1ccnc1)c1ccn(-c2cccc(F)c2)n1
Second: CC(C)(O)CN1CCN(C(=O)c2ccn(-c3cccc(F)c3)n2)CC1
The INHIBITION of the first is lower: 8.37% for the first, 65.76% for the second.

First: NC(=O)COc1ccc(CNCc2cc(F)cc(F)c2)cc1
Second: Cc1ccc(C(=O)NCc2ccc(N(C)C)cc2)cn1
The INHIBITION of the first is higher: 19.7% for the first, 8.73% for the second.

Going from CC(C)O[C@@H]1CC[C@H]2[C@H]1OCCN2C(=O)c1nn(C)c2ccccc12 to COc1c(C(=O)N2CCOC(c3cccs3)C2)c(C)nn1C (stereo unspecified), the INHIBITION rises from -13.37% to -11.34%.

First: CCN1C(=O)CCCC12CCCN(C(=O)c1cnccn1)C2 (stereo unspecified)
Second: CCN1CCOCC2(CCCN(C(=O)c3conc3C)C2)C1 (stereo unspecified)
The INHIBITION of the first is lower: -41.21% for the first, 16.67% for the second.

Compared with COc1cc2c(cc1CNCc1ccnc(-n3cccn3)c1)OC(C)C2 (stereo unspecified), COc1ccc(C)cc1CN1CCC(c2cc3ncccc3cn2)CC1 is lower in INHIBITION: 17.61% for the first, -17.29% for the second.

Going from CCCC(=O)N(Cc1ccncc1)C(C)CC (stereo unspecified) to CCC(C)N(Cc1ccncc1)C(=O)CCSC (stereo unspecified), the INHIBITION falls from 52.98% to -20.95%.

First: CCOCCC(=O)N(Cc1ccncc1)C(C)CC (stereo unspecified)
Second: CCNC(=O)CCC(=O)NC(C)Cc1ccccc1Br (stereo unspecified)
The INHIBITION of the first is lower: -35.26% for the first, -3.87% for the second.

First: O=C([C@H]1C[C@H]2OCC[C@H]2N(Cc2ccoc2)C1)N1CCCCO1
Second: c1cncc(-c2nccc(CN3CCC(N4CCCCC4)CC3)n2)c1
The INHIBITION of the first is lower: 21.77% for the first, 25.72% for the second.

Going from CS(=O)(=O)NCCCn1ccc2ccccc21 to CCn1cc(S(=O)(=O)NCC(OC)c2ccccc2)cn1 (stereo unspecified), the INHIBITION rises from 24.23% to 58.12%.

Compared with COC(=O)CCC(=O)NC(C)Cc1ccccc1Br (stereo unspecified), COC(=O)NCCC(=O)NC(C)Cc1ccccc1Br (stereo unspecified) is higher in INHIBITION: 2.7% for the first, 63.46% for the second.

Going from CS(=O)(=O)NCc1cc(-c2cc(F)cc(F)c2)nc(N2CC[C@H](O)C2)n1 to O=C(c1cccc(CO)n1)N1CCCC1c1nc2cc(F)ccc2[nH]1 (stereo unspecified), the INHIBITION falls from 4.66% to -20.6%.

Compared with COc1ncccc1CNC(=O)NC(C)Cn1cccn1 (stereo unspecified), COCc1ccccc1NC(=O)NC(C)c1ccc(C)o1 (stereo unspecified) is higher in INHIBITION: 31.7% for the first, 53.19% for the second.

First: O=C(CN1CCCC1c1nc2cc(F)ccc2[nH]1)NCc1ccccn1 (stereo unspecified)
Second: Fc1ccc2[nH]c(C3CCCN3CCc3ccccn3)nc2c1 (stereo unspecified)
The INHIBITION of the first is higher: 57.75% for the first, -55.56% for the second.

First: Fc1ccc2[nH]c(C3CCCN3Cc3c[nH]cn3)nc2c1 (stereo unspecified)
Second: Cc1cc(C(=O)N2CCCCC2c2nc3cc(F)ccc3[nH]2)no1 (stereo unspecified)
The INHIBITION of the first is lower: 19.59% for the first, 33.92% for the second.

Going from CCN1CCCc2cc(CN3CCc4c(nc(C)[nH]c4=O)C3)ccc21 to CS(=O)(=O)Cc1nc(CN2CCCc3sccc3C2)cs1, the INHIBITION rises from -9.49% to 38.67%.

Going from Cc1cc(C)nc(N2CCC(C(=O)Nc3n[nH]c(C(C)C)n3)CC2)n1 to CC(C)N(C)Cc1cc(=O)n2c(n1)CN(C(=O)c1ccnnc1)CCC2, the INHIBITION rises from 19.84% to 25.92%.

First: CN(c1ccc(CNC(=O)c2ccc(O)nc2)cc1)C1CCCCC1
Second: CN(c1ccc(CNC(=O)c2c[nH]c(=O)c(Cl)c2)cc1)C1CCCCC1
The INHIBITION of the first is higher: 51.76% for the first, -20.64% for the second.

Compared with COCc1ccccc1NC(=O)c1ccoc1, COC(CNC(=O)c1ccoc1)c1cccc(Cl)c1 (stereo unspecified) is higher in INHIBITION: -38.36% for the first, -0.15% for the second.

First: Cc1ccc(C(C)NC(=O)Nc2ccccc2CN2CCOCC2)o1 (stereo unspecified)
Second: CS(=O)(=O)Cc1nc(CN2CCOc3ccccc3C2)cs1
The INHIBITION of the first is lower: -10.54% for the first, 33.9% for the second.

First: CCn1c(C)nnc1SCCNC(=O)Cn1cnc2ccccc2c1=O
Second: CCn1cc(S(=O)(=O)NC(CO)Cc2ccccc2)cn1 (stereo unspecified)
The INHIBITION of the first is higher: 38.67% for the first, 29.19% for the second.

Going from CO[C@@H]1CCN(Cc2nccs2)C[C@@H]1Cc1cccc(C)c1 to CS(=O)(=O)Cc1nc(CN2CC=C(c3ccccc3)CC2)cs1, the INHIBITION falls from 10.17% to -4.26%.

Going from CS(=O)(=O)Cc1nc(CN2CCC(C(F)(F)F)CC2)cs1 to CS(=O)(=O)Cc1nc(CN2CCc3ccccc3CC2)cs1, the INHIBITION falls from 62.51% to 41.05%.

First: CC1(C)CN(Cc2csc(CS(C)(=O)=O)n2)Cc2ccccc21
Second: COc1ccccc1CC1CCCN(C(=O)c2cn[nH]c2C)C1 (stereo unspecified)
The INHIBITION of the first is higher: 52.98% for the first, -62.85% for the second.

Going from CN(C)C1COC2(CCN(S(=O)(=O)c3ccc(F)cc3)CC2)C1 (stereo unspecified) to Fc1cccc(N2CCCC3(C2)CN(c2ncccn2)CCO3)c1 (stereo unspecified), the INHIBITION falls from 42.4% to 39.9%.

First: Cc1ccccc1C1CCCN(C(=O)c2c[nH]c(=O)c(Cl)c2)C1 (stereo unspecified)
Second: Cc1noc(C2CCCN(C(=O)c3ccc(Br)o3)C2)n1 (stereo unspecified)
The INHIBITION of the first is higher: 23.16% for the first, 3.9% for the second.

Compared with Cc1nn(C)c(C)c1C1CCCN1c1ncnc2[nH]ccc12 (stereo unspecified), CCc1cc(C)c(C(=O)N2CCCC2CC(=O)c2cnn(C)c2)o1 (stereo unspecified) is higher in INHIBITION: -41.8% for the first, 9.3% for the second.

Compared with COc1ccc2c(c1)CCCN(C(C)C(=O)NC(C)C)C2 (stereo unspecified), COC(=O)C(C)N1CCCc2cc(OC)ccc2C1 (stereo unspecified) is higher in INHIBITION: 47.68% for the first, 58.69% for the second.

Compared with COc1ccc2c(c1)CCCN(C(C)C(=O)NC(N)=O)C2 (stereo unspecified), CCn1cc(S(=O)(=O)NCC(OC)c2cccc(Cl)c2)cn1 (stereo unspecified) is higher in INHIBITION: 6.92% for the first, 31.78% for the second.

First: COC(CNC(=O)c1ccc(NC(C)=O)cc1)c1cccc(Cl)c1 (stereo unspecified)
Second: CCn1cc(C(=O)NCC(OC)c2cccc(Cl)c2)cn1 (stereo unspecified)
The INHIBITION of the first is lower: -8.34% for the first, 55.73% for the second.

First: Cc1cnn(CCNCC(O)COc2ccc(Cl)cc2Cl)c1 (stereo unspecified)
Second: O=C(NCC1CCOC1)c1csc(-c2cccc(Cl)c2)n1 (stereo unspecified)
The INHIBITION of the first is lower: 23.94% for the first, 25.74% for the second.

Compared with N[C@H]1CN(C(=O)c2ccc3[nH]c(=O)c(=O)[nH]c3c2)C[C@@H]1c1ccccc1, O=C(Nc1ccc2c(c1)OC1(CCCCC1)O2)c1ccc(=O)[nH]n1 is higher in INHIBITION: -6.88% for the first, -5.9% for the second.

Going from N#Cc1ccccc1N1CC2(CCCCN2CC2CC2)CC1=O (stereo unspecified) to c1cncc(-c2nccc(CN3CCCC3)n2)c1, the INHIBITION rises from -47.71% to 52.89%.

First: COCc1cc(CNC(=O)c2c(O)cccc2O)n[nH]1
Second: CCN1CCN(Cc2ccnc(-c3cccnc3)n2)CC1
The INHIBITION of the first is higher: 30.93% for the first, 15.58% for the second.

— ChEMBL document CHEMBL4513216, “Probing the Open Global Health Chemical Diversity Library for Multistage-Active Starting Points for Next-Generation Antimalarials” (ACS Infect Dis, 2020)
